Assay results published in PubChem BioAssay AID504336 (NMMLSC, 2011).
Where “and” joins values, the source holds several entries; their conditions need not be identical. Identical values can stand only once. Unmarked numbers belong to inactive results. Calls of active or inactive are those of the source.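 How the source made its calls: active means compounds whose GFP signal falls below 65% of the DMSO control level; inconclusive means fewer than 70 yeast cells counted in the well; inactive means the rest.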

Experiment: TOR branch reporter RPL19A-GFP response – cell-based, S. cerevisiae, third cherry pick, flow cytometry, confirmation (AID 504336);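 further: median GFP fluorescence of all gated yeast cells by flow cytometry; ratio of well median fluorescence to plate mean of DMSO wells with DMSO = 100%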
Settings: S. cerevisiae RPL19A-GFP strain, 3 h, at 10 µM, stronger effect = lower value

With `Cc1ccc(NN2C(=O)C=C(c3ccccc3)C2=O)cc1` the GFP response relative to DMSO was 61.2% (active).
In the case of `COc1ccccc1-c1cc(C(F)(F)F)nc(S(=O)(=O)CCCC(=O)NC(C)C)n1`, the GFP response relative to DMSO is reported as 94.4% and 99.1%.
In the case of `COc1ccc(-c2cc(C(F)(F)F)nc(S(C)(=O)=O)n2)cc1OC`, the GFP response relative to DMSO is reported as 99.6% and 103%.

In order of falling GFP response relative to DMSO:
1. COc1ccc(NC(=O)ON=C2c3ccccc3-c3ccccc32)cc1  107%
2. CN(C)CCCNc1cc(O)c2ncccc2c1  103%
3. COc1cc(=O)n(C)c2c(O)cccc12  101%
4. COc1cccc(N/C=C/C(=O)c2ccc(Cl)cc2)c1  101%
5. COc1cccc(N/C(C)=C/C(=O)c2ccc(Br)cc2)c1  101%
6. Cc1ccc(Nc2cc(=O)[nH]c(=O)[nH]2)cc1Cl  100%
7. CN1CCN(C(=O)c2cc(COc3ccc(F)cc3Cl)on2)CC1c1ccccc1 (configuration not stated)  100%
8. OCCNc1ncnc2ccc(Br)cc12  99.8%
9. COc1cccc2c(O)cc(=O)n(C)c12  99.6%
10. Cc1ccc(C(=O)Nc2nc(-c3ccccn3)cs2)o1  99.3%
11. CC(=O)Nn1cnc2c(c1=O)C1(CCCC1)Cc1ccccc1-2  99.3%
12. Cc1cc(C)c(NC(=O)CC(=O)c2ccccc2)c(Cl)c1  97.8%
13. Cc1ccc2nc(-c3ccc(NC(=O)c4cccnc4)cc3)oc2c1  97.2%
14. O=C(N/N=C/c1ccccc1O)c1cccc2ccccc12  97%
